Screens as filed in PubChem BioAssay.
Shown are actives, neighbours in structure and some others; about 3.3% of the full set was active somewhere.
SARS PLpro yeast: SARS-CoV PLP inhibition in yeast; S. cerevisiae expressing SARS-CoV PLpro, growth rescue; Potency, µM (highest dose often 32.9 µM), without a hit: at the highest dose activity, positive = growth rescue, most hits filed as activators; 330,000 compounds, 0.19% hits; AID 485353; calls by dose curve; also: 0% is about no effect; nearly all actives have a fitted effect of over 55% in size
AmpC inh detg: AmpC beta-lactamase inhibition with detergent present; P00811; AmpC hydrolysis of nitrocefin, absorbance 480 nm, 0.01% Triton; Potency, µM (series often up to 114 µM), for inactives: top-dose activity change, negative = inhibition, usual class: inhibitors; 370,000 compounds, 0.041% hits; AID 485294;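 also: 0% = no-compound wells and -100% = no-enzyme wells; nearly all actives have a fitted effect of over 25% in size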
Target sequence (P00811 whole entry, looked up): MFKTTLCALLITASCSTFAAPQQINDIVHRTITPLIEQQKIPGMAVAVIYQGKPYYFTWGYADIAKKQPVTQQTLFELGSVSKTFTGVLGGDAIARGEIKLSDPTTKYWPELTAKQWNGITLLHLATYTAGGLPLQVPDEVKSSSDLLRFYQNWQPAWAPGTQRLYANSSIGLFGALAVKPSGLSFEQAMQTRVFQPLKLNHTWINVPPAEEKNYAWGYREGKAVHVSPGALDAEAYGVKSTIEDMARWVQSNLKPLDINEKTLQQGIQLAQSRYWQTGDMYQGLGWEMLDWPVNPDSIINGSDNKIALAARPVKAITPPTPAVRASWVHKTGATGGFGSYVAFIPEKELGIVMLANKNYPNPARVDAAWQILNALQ
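AmpC (5.3 nM in the dispensed reagent) in 20 mM phosphate pH 7.0 with 0.01% (detergent screen) or 0.0001% Triton X-100 was preincubated with compounds for 15 min at room temperature. Nitrocefin was then added from an 800 uM solution, and hydrolysis was followed at 480 nm.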
Sm TGR inh: inhibitors of Schistosoma mansoni thioredoxin glutathione reductase; purified TGR, DTNB reduction, TNB absorbance 405 nm; 360,000 compounds, 3% hits; Q962Y6; Potency, µM (top dose mostly 114 µM), for the others: top-dose activity change, negative = inhibition, most hits filed as inhibitors; AID 485364; also: % is scaled to controls: 0 for no effect and ±100 for the full control effect; nearly all actives have a fitted effect of over 60% in size
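TGR 20 nM + NADPH 100 uM (dispensed conc.), cpd preinc 15 min RT; start with NADPH (500 uM addition) then DTNB (15 mM addition). Kinetic TNB absorbance, 405 nm filter. Four-parameter Hill fit across titration.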
RE007 growth inh: less growth of the S. pombe RE007 Vpr strain; S. pombe RE007 Vpr strain, BacTiter-Glo ATP luminescence, 24 h; 360,000 compounds, 0.21% hits; Potency, µM (highest dose often 92.2 µM), for the others: at the highest dose activity change, negative = less growth, most hits filed as inhibitors; AID 651644; active = well fitted falling curve with a large enough effect; inconclusive = small, poorly fitted or top-dose-only effect; inactive = no such curve, though single readings can be large or run the other way; also: % is scaled to controls: 0 for no effect and ±100 for the full control effect; nearly all actives have a fitted effect of over 50% in size
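Fission yeast RE007 carrying one integrated HIV-1 vpr copy, seeded at OD 0.01 in PMG+AL medium with 23 nL pinned compound. Grown 24 h at 30 degrees; viability read by BacTiter-Glo luminescence after 5 min.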
Tb PYK inh: blocks Trypanosoma brucei pyruvate kinase; Q57TT1; TbPYK enzyme, Kinase-Glo Plus ATP luminescence, 45 min; Potency, µM (highest dose often 76.8 µM), inactives show at the highest dose activity, negative = inhibition, hits mostly inhibitors; 410,000 compounds, 0.12% hits; AID 624173; also: % is scaled to controls: 0 for no effect and ±100 for the full control effect; nearly all actives have a fitted effect of over 50% in size
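Luminescent Kinase-Glo Plus end-point after 45 min room-temperature reaction of T. brucei pyruvate kinase started with 130 uM ADP (final). Buffer TEA 50 mM pH 7.2 with KCl, MgCl2, BSA, Tween-20; titration-based qHTS with fitted concentration-effect curves.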
AmpC inh no detg: inhibitors of E. coli AmpC beta-lactamase without detergent | 330,000 compounds, 0.52% hits | Potency, µM (series often up to 57.1 µM), inactives show at the highest dose activity change, negative = inhibition, usual class: inhibitors | P00811 | AmpC nitrocefin hydrolysis, absorbance 480 nm, 0.0001% Triton;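 also: plate controls were no compound for no effect and no enzyme for full effect; nearly all actives have a fitted effect of over 20% in size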
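AmpC (5.3 nM in the dispensed reagent) in 20 mM phosphate pH 7.0 with 0.01% (detergent screen) or 0.0001% Triton X-100 was preincubated with compounds for 15 min at room temperature. Nitrocefin was then added from an 800 uM solution, and hydrolysis was followed at 480 nm.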
Starred values were filed as active, the others as inactive; ? = inconclusive; / = not tested or not shown; [ ] = another dose, or the depositor's remark. Unless noted, calls follow the shape of the dose curve; as a rule, active = well fitted curve in the direction sought with a large enough effect; inconclusive = small, poorly fitted or top-dose-only effect, or another doubt; inactive = no such curve, though single readings can be large; an effect the other way counts as inactive or inconclusive. Potency is read from the fitted curve at half-maximal effect.

SMILES | SARS PLpro yeast | AmpC inh detg | Sm TGR inh | RE007 growth inh | Tb PYK inh | AmpC inh no detg
O=C(NCc1ccccn1)c1cc2n(n1)C(C(F)(F)F)CC(c1ccco1)N2 (stereo not given) | 0% | -1% | 40µM* | -3% | 0% | -5%
Cc1nnc(C)n1/N=C/c1c(O)ccc2ccccc12 | -1% | -7% | 28µM* | -4% | -5% | -28%
O=C(COC(=O)C(c1ccccc1)c1ccccc1)NCc1ccco1 | 2% | 0% | 40µM* | 2% | -8% | -8%
CNc1ccc(Br)cc(C(=O)/C=C/c2ccc(Cl)cc2Cl)c1=O | -1% | 7% | 3.5µM* | 3% | -4% | -53%
Cc1cn2c(=O)c(S(=O)(=O)Nc3ccc(N4CCOCC4)cc3)c(C)nc2s1 | / | 14% | 5% | / | 4% | /
Cc1ccc(CNC(=O)C2CCN(S(=O)(=O)c3cccs3)CC2)o1 | 4% | 4% | 5.6µM* | 9% | ? | 20%
NC(=O)C1CCN(C2CC(=O)N(c3cccc(F)c3)C2=O)CC1 (stereo not given) | -25% | ? | 35µM* | 14µM* | 3% | -28%
CC(C)NC[C@H](O)c1ccc(O)c(O)c1 | / | ? | 45µM* | 9%[18.4 µM] | -7% | -14%
Cc1c(Cl)cccc1-c1ccc(C(=O)Nc2ccc3oc(-c4cccnc4)nc3c2)o1 | / | 3% | ? | / | -2% | /
COc1cc2c(cc1OC)C(c1cc(Br)ccc1O)N(C(C)=O)CC2 (stereo not given) | / | / | / | 30% | 4% | /
Cc1oc(C(=O)O)cc1CSCc1cc(C(=O)O)c(C)o1 | 8% | 2% | 45µM* | -10% | -10% | 3%
CC1=C(C(=O)Nc2ccccc2)C(c2ccccc2Cl)n2ncc(C(=O)Nc3cccc(C)c3)c2N1 (stereo not given) | / | 13% | 6% | / | 0% | /
CCC1CN(C(=O)N2CCC(C(=O)NCCc3ccc(C)cc3)CC2)c2ccccc2O1 (stereo not given) | / | 2% | -1% | / | -9% | /
O=C(CCNc1cccc(C(F)(F)F)c1)c1ccco1 | -16% | -6% | 3.5µM* | ? | 1% | -4%
Cc1ccc(C)n1-c1ccc2c(c1)COC2=O | -6% | 2% | 11µM* | / | / | -17%
CN(C)c1cccc(C(=O)N/N=C/c2ccoc2)c1 | / | / | / | 2% | -4% | /
COc1ccc(C(=O)NNS(=O)(=O)c2ccc(OC)cc2)cc1 | 4% | 5% | -3% | 2% | 3% | 3%
O=C(C1=C[C@H](C2CC2)C[C@H](OCCCCO)O1)N1CCN(Cc2ccccc2)CC1 | -1% | -6% | 25µM* | 2% | 1% | 104%
COc1ccc(OCC#CCN2CCCCCC2)cc1 | 0% | ? | ? | -17% | 11% | -12%
CCOC(=O)c1c(NC(=O)CSc2nnc(C)s2)sc2c1CCN(C)C2 | 0% | -11% | 32µM* | -24% | -7% | 4%
O=C1CC(N2CC2)C(=O)N1c1ccccc1 (stereo not given) | / | / | / | -13% | -13% | /
Cc1ccc(C(=O)O/N=C(\N)c2ccccn2)c(C)c1 | -25% | 2% | 5% | 35µM* | ? | -2%
CCOc1ccc(C(=O)CC(Sc2ccc(C)cc2)C(=O)O)cc1 (stereo not given) | 0% | -10% | 3.2µM* | 0% | -7% | -24%
COc1cc(CCNC(=O)c2ccc3c(c2)c(C)c(C)n3Cc2cccc(C)c2)cc(OC)c1OC | / | 0% | -1% | / | 0% | /
COc1cc2nc(-c3ccccc3C)oc(=O)c2cc1OC | -4% | 5% | -1% | 104% | -6% | 2%
SMILES | SARS PLpro yeast | AmpC inh detg | Sm TGR inh | RE007 growth inh | Tb PYK inh | AmpC inh no detg
O=C(NCCc1ccccc1)C(=O)NCC(c1cccs1)S(=O)(=O)c1cccs1 (stereo not given) | / | -4% | ? | / | 1% | /
CCOC(=O)c1c(NC(=O)CCCOc2ccccc2C)sc2c1CCC(C)C2 (stereo not given) | / | 11% | 2% | / | 0% | /
Cc1oc(-c2cccc(Cl)c2)nc1CS(=O)(=O)CC(=O)NC1CCCC1 | 3% | -18% | 45µM* | -12% | -1% | 47%
CCOC(=O)C1Nc2ccc(Br)cc2C2C=CCC12 (stereo not given) | -4% | -4% | 28µM* | 9% | ? | -27%
CC(=O)Nc1sc2c(c1C#N)CCN(Cc1ccccc1)C2 | -3% | ? | -7% | -3% | 4% | 2%
COCCN(C(=O)c1ccco1)c1nc(-c2ccccc2)cs1 | 1% | -19% | 63µM* | 34% | -3% | -6%
CCC(=O)C(Cc1ccccc1)(Cc1ccccc1)CC(C)N(C)C (stereo not given) | / | / | / | / | -5%[157 µM] | /
COc1ccc(N/C=C2/CCCCC2=O)cc1 | 5% | -8% | 40µM* | 1% | -4% | 26%
CCc1cccc2sc(N(CCCN3CCOCC3)C(=O)CS(=O)(=O)c3ccccc3)nc12 | 1% | -6% | 4% | 2% | 0% | 216%
Cc1cccc2c1=NC(=O)/C(=C/c1c(O)[nH]c(=O)[nH]c1=O)C=2 | 11% | -14% | 35µM* | 10% | ? | -1%
CCc1nnc(N/N=C/c2cc(Br)c(O)cc2O)n1N | -6% | -8% | 35µM* | -22% | 3% | -25%
NC(=O)c1ccc(-c2nc(-c3ccc4c(c3)OCCO4)c(-c3ccccn3)[nH]2)cc1 | / | / | / | / | 0% | /
COc1cc(/C=N/NC(=O)C23CC4CC(CC(C4)C2)C3)cc(Br)c1O | 4% | 2% | -18% | 3% | -5% | 28µM*
COc1cccc(C2=CC(c3cccc(OC)c3OC)n3nnnc3N2)c1 (stereo not given) | -8% | 3% | 40µM* | -5% | -12% | -25%
CCN(CC(=O)Nc1ccc2c(c1)CCC2)Cc1nc2ccccc2c(=O)[nH]1 | 9% | -2% | 50µM* | 2% | -5% | -11%
COc1ccc(-c2cc3ccccc3cn2)cc1 | -1% | 4% | -23% | -16% | 4% | -8%
COc1ccc(NC(=O)Nc2nnc(N(CC(C)C)CC(C)C)s2)c(OC)c1 | / | 21% | 1% | / | 1% | /
